We go through six molecules from the supplement of paper PMC10105736.

Assay in all cases: MAPPIT interaction score (arbitrary units); higher = stronger binary interaction signal, active = hit call of the paper
Test [1] deals with PIG-C. As to conditions: MAPPIT configuration: N-C; pair source set: screen_3;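 active = MAPPIT score above the 99th percentile of random reference set scores in the same batch; inactive = at or below it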.
Test [2] addresses Tsp96F. As to conditions: MAPPIT configuration: N-C; pair source set: screen_4.
For test [3], the target named is PGRP-LE. The settings on record: MAPPIT configuration: N-N; pair source set: Curagen_low_conf.
Test [4] deals with PGRP-LC. As to conditions: pair source set: Lit-BM-16.
Test [5] concerns the target Pak3. As to conditions: MAPPIT configuration: N-C; pair source set: RRS.
The target in test [6] is Past1. As to conditions: MAPPIT configuration: N-N; pair source set: Lit-BM-16.
For test [7], the target named is Rm62. The settings on record: MAPPIT configuration: N-N; pair source set: Curagen_high_conf.
In test [8] the target is ktub. As to conditions: MAPPIT configuration: N-N; pair source set: Curagen_high_conf.
The target in test [9] is mira. The settings on record: pair source set: Lit-BM-16.

± gives the standard deviation of the averaged measurements.
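Further: HEK293T cells with Epo stimulation, STAT-responsive firefly luciferase reporter, fold induction versus unstimulated cells divided by the larger fold induction of two negative controls lacking either bait or prey.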

B1: Vha16-1 (protein)
chain: MSSEVSSDNPIYGPFFGVMGAASAIIFSALGAAYGTAKSGTGIAAMSVMRPELIMKSIIPVVMAGIIAIYGLVVAVLIAGALEEPSKYSLYRGFIHLGAGLAVGFSGLAAGFAIGIVGDAGVRGTAQQPRLFVGMILILIFAEVLGLYGLIVAIYLYTK
Regarding B1, the MAPPIT interaction score is 0.119 (inactive) in test [1] and 0.231 (inactive) in [2].

B2: CG9588 (protein)
chain: MAAGTTTKERLERLINAKKQLEAQINRNGQILAANDNVGMSGPLVDAEGFPRNDIDVYQVRLARQTIICLQNDHKELMNQIQTLLNQYHSEIATTDPELVNRASALDLDSDRSPGGANITDLAPARAIVVVNLVSPDSPAERAGLCAGDAILRFGSINSGNFKGDLAQIGELVRNMQSQNVQLKVKRGEQQLDLILVPKTWSGRGLLGCNIVLPPEAMDH
In the case of B2, the MAPPIT interaction score in test [3] is 0.614 (inactive).

B3: PGRP-LC (protein)
chain: MPFSNETEMSQCSNAKRRVNDPLTGPKNCSTSSTDSGVILNDNVAAFRPEKETKDRGTGEGQFQSKSEEKTESKRISVEHTVNITTENVGKTSSPAVSIRSTTISVVSIDDNAIDSSSIDSDSEAEAEDYTVQKLGHQVTYPPNSSHLRDLNQGLTVISRHVAPGEAAVPPPNPLEAGIVAKQILNGNLAVATPTSPAGGATQGIGSIALTNSTDVTFGDKHFYEGPVTIQQFLIDNRDKWKPGEGPAGGQDNPAFNGGPSTNGSAPGSKHEDPAQTPPICPFLPNTVGRKAVTVTVVFVTLTFLLGIVLATTTNLFGKTLNQSKIRDDDDYRQNIPINSTIDLDNIGGGLILRFVERQQWLAQPPQKEIPDLELPVGLVIALPTNSENCSTQAICVLRVRLLQTYDIESSQKCDIAYNFLIGGDGNVYVGRGWNKMGAHMNNINYDSQSLSFAYIGSFKTIQPSAKQLSVTRLLLERGVKLGKIAPSYRFTASSKLMPSVTDFKADALYASFANWTHWS
As to B3, the MAPPIT interaction score is -0.131 (inactive) in test [4] (MAPPIT configuration: N-C) and 2.43 ± 0.6 in test [4] (MAPPIT configuration: N-N).

B4: Cyp12e1 (protein)
chain: MLSTQWNANKQISRQIYQLCRGLAQKATAVNLEEAKPYADIPGPSKLQLIRAFLPGGLYKNLPVHEMFLDMNRQYGSIFRMPSVAGTDLVLTMNPQDYEVIFRNEGQYPYRRSFEVMDYFKRVHRREVFDGYDGLTSGNGPAWGKMRTAVNPILLQPRNAKLYMTNLVQVSDEFLERIRIIRDPVTQEMPDDFAVDIRHLVIESICSVALNTHLGLLGEQRNNKDIQKLVLALQDVVELGFQLDIMPAFWKYLPMPNFKKLMRSLDTITDFCYFHIGNALKRIEEDAKAGTLNEIGLETSLLEKLARFDRQTAVIIAMDLLFAGADPTLVTLGGILFSLSKSPDKQARLLEEIRGILPNKDSSLTIENMRNLPYLRACIKEGIRMYPIGPGTLRRMPHDVVLSGYRVVAGTDVGIAANYQMANMEQFVPKVREFIPERWLRDESNSHLVGETATPFMYLPFGFGPRSCAGKRIVDMMLEIAISRLVRNFKIGFDYPIENAFKAQFFVQPNIPFKFKFIERNE
B4: the MAPPIT interaction score in test [5] was 2.68 (inactive).

B5: wat (protein)
chain: MDDPKIMNIMNGMKSLEDHCQLISDVKDESPMQMFYKDKGVFLTGGTGFFGKIIIEKLLRVTEVGQIYLLIRTKKGKDAFARIEDLFNDPVFAKMKQVNPKYRCQITIISGDCSLPGLGISADERETIMENVNIVLHSAATVRFDEKLKMAIAINVHGTKEIIKLAKEIVNLKALVHVSTAFAHCNMRHIQERFYSGTMSGENAFKLSECLDEHTLNTLTPTIIKGYPNTYTFTKVLAENVVQQSAQNLPVTIFRPGIVITTYREPVTGWIDNMYGPCGVIVGIGSGVLRVFTGDMDNKAHIVPVDMCVNALLASAWDIARNKYETPPIYNYVPDAENMVTWRRYMEDGFEYGCDIPMRKSIWYPRFTIVPHMWQYHILCFLYHTLPALVMDAIMVIIGKKPRMMKIYRKIHKLSNVLKYFSSNEFRFDNDNVRKLTEKLDDRDKRLFAFDMRDLDWTNLFRVSLYGLRLYVVKDDPSNIPESIKRYERLKVLHYTTLAVFYALAAWALYALLKLFL
As to B5, in test [1], the MAPPIT interaction score was 1.02 (inactive).

B6: numb (protein)
chain: MGNSSSHTHEPLERGFTRGKFGDVKNGKSASFRFSKKSPKKMDRLRRSFRDSFRRRKDRVPESSKPHQWQADEEAVRSATCSFSVKYLGCVEVFESRGMQVCEEALKVLRQSRRRPVRGLLHVSGDGLRVVDDETKGLIVDQTIEKVSFCAPDRNHERGFSYICRDGTTRRWMCHGFLACKDSGERLSHAVGCAFAVCLERKQRRDKECGVTMTFDTKNSTFTRTGSFRQQTLTERLAMATVGTNERSVDGPGSAMPGPPAATVKPFNPFAIERPHATPNMLERQSSFRLSTIGSQSPFKRQMSLRINDLPSNADRQRAFLTAAAGNPMQTPLRSVSPIAEVSPAKSAGADPLSAAAVAADSVSQLCQELSQGLSLLTQTDALLAAGEDLNFNNNRSINQNIIAAEKQVQHVHSYAPPTAQVTPRVASTTPTYQTLHSQSPSRSEQSIETSTELPNAEQWLGHVVRSTSPAAPKRPTYLANVGRAQTLASGTGAAVGGGGPDDPFDAEWVANVAAAKQLSPDLPIPSTARSPLARHSTNPFISPPKAPAQSFQVQL
In the case of B6, the MAPPIT interaction score in test [6] is 0.0235 (inactive); in test [7] it was -0.368 (inactive); in test [8], -1.3 (inactive); in [9] (MAPPIT configuration: N-C) it was 1.17 (inactive); in test [9] (MAPPIT configuration: N-N), -0.252 (inactive).
